This is an account of results in PubChem BioAssay (EPA / NIEHS).

Results filed as inconclusive are left out. Active and inactive are the calls of the source. How the source made its calls: active means hit-call score of the fitted dose curve at least 0.9, where 1 is the maximum; inconclusive means response in the unintended direction; inactive means score below 0.9.

The target in test [1] is human Adrenergic, Beta 3 Receptor (Adrb3), ADRB3 (gene 155) (UniProt P13945). In words: NVS_GPCR_hAdrb3: NovaScreen (NVS) G Protein-Coupled Receptor Assay for human Adrenergic, Beta 3 Receptor (Adrb3) (AID 2283262). The method in brief:
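A cell-free filter binding assay read by scintillation counting, with displacement of a specific radioligand measured after 1 hour. The receptor source was SK-N-MC extracts (cells pretreated with isoproterenol and 8-bromo-cAMP). Compounds were first tested at 25 uM in duplicate and then in concentration series.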

For test [2], the target named is human Dopamine Receptor D2 (DRD2), DRD2 (gene 1813) (UniProt P14416). The test can be described thus: NVS_GPCR_hDRD2s: NovaScreen (NVS) G Protein-Coupled Receptor Assay for human Dopamine Receptor D2 (DRD2) (AID 2283266). A digest of the protocol: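 Test compound (25 uM, duplicate in the primary screen; concentration series at follow-up) competed with radioligand for human DRD2 in CHO-derived membrane protein. Filter-based scintillation counting was done 1.5 hours after dosing, with loss of signal analysed against DMSO.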

Test [3] has as its target Beta-2 adrenergic receptor (Homo sapiens) (UniProt P07550). In words: NVS_GPCR_hAdrb2: NovaScreen (NVS) G Protein-Coupled Receptor Assay for human Adrenergic, Beta 2 Receptor (Adrb2) (AID 2283261). A digest of the protocol: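 Compounds screened in duplicate at 25 uM, then actives in concentration series. Human beta-2 receptor from CHO material, cell-free; radioligand displacement after 1 h measured by filtration and scintillation against DMSO baseline.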

The target in test [4] is Type-1 angiotensin II receptor (Homo sapiens) (UniProt P30556). The test can be described thus: NVS_GPCR_hAT1: NovaScreen (NVS) G Protein-Coupled Receptor Assay for human Angiotensin II receptor type 1 (AT1) (AID 2283263). The procedure:
NVS_GPCR_hAT1 is a biochemical, single-readout assay that uses extracted gene-proteins from KAN-TS in a tissue-based cell-free assay. Measurements were taken 3 hours after chemical dosing in a 48-well plate.NVS_GPCR_hAT1 is one of one assay component(s) measured or calculated from the NVS_GPCR_hAT1 assay. It is designed to make measurements of radioligand binding, a form of binding reporter, as detected with scintillation counting signals by Filter-based radiodetection technology.Data from the assay component NVS_GPCR_hAT1 was analyzed into 1 assay endpoint. This assay endpoint, NVS_GPCR_hAT1, was analyzed in the positive analysis fitting direction relative to DMSO as the negative control and baseline of activity. […] Furthermore, this assay endpoint can be referred to as a primary readout, because the performed assay has only produced 1 assay endpoint. […]
Binding assays used specific radioligands (tritiated, iodinated) with non-radioactive competitive displacement ligands in agonist or antagonist protocols (as indicated) and various reference compounds and inhibitors to titrate specific binding to receptors and transporters. Most enzyme assays (CYPs, kinases, phosphatases, proteases, HDACs) used recombinant protein and specific substrates (fluorescence mostly, some colorimetric and radioactive) and inhibitors, followed by a biochemical separation of substrate and product. […]

Test [5] addresses human Dopamine Receptor D4.4 (DRD4.4), DRD4 (gene 1815) (UniProt P21917). The test can be described thus: NVS_GPCR_hDRD4.4: NovaScreen (NVS) G Protein-Coupled Receptor Assay for human Dopamine Receptor D4.4 (DRD4.4) (AID 2283264). The method in brief: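 Filter-binding assay with a tritiated or iodinated ligand, cell-free receptor prepared from CHO, 1 hour. Loss of bound radioactivity versus DMSO; single 25 uM duplicate screen, then concentration-response for actives.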

For test [6], the target named is human Histamine 1 Receptor (H1), HRH1 (gene 3269) (UniProt P35367). The test can be described thus: NVS_GPCR_hH1: NovaScreen (NVS) G Protein-Coupled Receptor Assay for human Histamine 1 Receptor (H1) (AID 2283268). The method in brief:
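Filter-based scintillation detection of radioligand binding to human H1, 1 h incubation; chemicals screened in duplicate at 25 uM, then concentration-response; signal loss relative to DMSO taken as activity.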

Test [7] addresses D(1A) dopamine receptor (Homo sapiens) (UniProt P21728). The test can be described thus: NVS_GPCR_hDRD1: NovaScreen (NVS) G Protein-Coupled Receptor Assay for human Dopamine Receptor D1 (DRD1) (AID 2283269). A digest of the protocol: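 Cell-free competition with radioligand, filter-trapped and scintillation-counted 1 h post-dose, using HEK293-derived human D1 preparation. Duplicate single-point testing at 25 uM first, then concentration series for actives; DMSO served as baseline, loss-of-signal scored.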

Test [8] has as its target Muscarinic acetylcholine receptor M1 (Homo sapiens) (UniProt P11229). In words: NVS_GPCR_hM1: NovaScreen (NVS) G Protein-Coupled Receptor Assay for human Muscarinic, M1 Receptor (AID 2283270). As for the experimental part: NVS_GPCR_hM1 is a biochemical, single-readout assay that uses extracted gene-proteins from CHO in a cell-free assay. Measurements were taken 1 hour after chemical dosing in a 96-well plate.NVS_GPCR_hM1 is one of one assay component(s) measured or calculated from the NVS_GPCR_hM1 assay. It is designed to make measurements of radioligand binding, a form of binding reporter, as detected with scintillation counting signals by Filter-based radiodetection technology.Data from the assay component NVS_GPCR_hM1 was analyzed into 1 assay endpoint. This assay endpoint, NVS_GPCR_hM1, was analyzed in the positive analysis fitting direction relative to DMSO as the negative control and baseline of activity. Using a type of binding reporter, loss-of-signal activity can be used to understand changes in the binding as they relate to the gene CHRM1. Furthermore, this assay endpoint can be referred to as a primary readout, because the performed assay has only produced 1 assay endpoint. To generalize the intended target to other relatable targets, this assay endpoint is annotated to the gpcr intended target family, where the subfamily is rhodopsin-like receptor.
Binding assays used specific radioligands (tritiated, iodinated) with non-radioactive competitive displacement ligands in agonist or antagonist protocols (as indicated) and various reference compounds and inhibitors to titrate specific binding to receptors and transporters. Most enzyme assays (CYPs, kinases, phosphatases, proteases, HDACs) used recombinant protein and specific substrates (fluorescence mostly, some colorimetric and radioactive) and inhibitors, followed by a biochemical separation of substrate and product. All assays for the biochemical HTS were initially run in duplicate at a single concentration (10 uM for CYP450 assays and 25 uM for all others). […] Each assay was run with positive and negative controls, and concurrent controls on every plate. The follow-up (secondary) screen tested active chemical-pairs in concentration series, as well as a few additional assays not tested in the primary screen, some selected negative inactives, and several cases re-run in the concentration series for confirmatory purposes.

Test [9] addresses human Endothelin Receptor Type A (ETA), EDNRA (gene 1909) (UniProt P25101). The test can be described thus: NVS_GPCR_hETA: NovaScreen (NVS) G Protein-Coupled Receptor Assay for human Endothelin Receptor Type A (ETA) (AID 2283265). A digest of the protocol: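 Binding of radioligand to membrane protein extracted from SH-SY5Y cells was read by filtration and scintillation after 3 h. Compounds were screened at 25 uM in duplicate, with hits followed up in singleton concentration series to 50 uM.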

Test [10] has as its target human Endothelin Receptor Type B (ETB), EDNRB (gene 1910) (UniProt P24530). In words: NVS_GPCR_hETB: NovaScreen (NVS) G Protein-Coupled Receptor Assay for human Endothelin Receptor Type B (ETB) (AID 2283267). The method in brief:
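Filter-based scintillation readout of radioligand displacement, 4 h, using membranes from human astrocytoma cells. Actives from a 25 uM duplicate screen were retested in concentration-response (top 50 uM) relative to DMSO baseline.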

In general, AC50 refers to the concentration at which the activity in the assay is half-maximal.

Chain of Beta-2 adrenergic receptor (Homo sapiens) (P07550 whole entry, looked up): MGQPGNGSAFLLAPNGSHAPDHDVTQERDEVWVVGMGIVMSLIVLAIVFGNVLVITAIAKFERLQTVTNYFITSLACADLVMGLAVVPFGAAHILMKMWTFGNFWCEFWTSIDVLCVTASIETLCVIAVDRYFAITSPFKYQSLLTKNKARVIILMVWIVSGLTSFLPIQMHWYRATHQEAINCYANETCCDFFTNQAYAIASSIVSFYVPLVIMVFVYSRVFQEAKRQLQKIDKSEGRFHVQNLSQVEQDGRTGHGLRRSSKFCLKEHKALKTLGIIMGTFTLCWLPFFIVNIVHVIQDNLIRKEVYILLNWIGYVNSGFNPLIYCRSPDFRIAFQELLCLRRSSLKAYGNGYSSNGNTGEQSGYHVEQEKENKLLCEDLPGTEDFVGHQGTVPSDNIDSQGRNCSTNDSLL
Chain of human Dopamine Receptor D4.4 (DRD4.4), DRD4 (gene 1815) (P21917 whole entry, looked up): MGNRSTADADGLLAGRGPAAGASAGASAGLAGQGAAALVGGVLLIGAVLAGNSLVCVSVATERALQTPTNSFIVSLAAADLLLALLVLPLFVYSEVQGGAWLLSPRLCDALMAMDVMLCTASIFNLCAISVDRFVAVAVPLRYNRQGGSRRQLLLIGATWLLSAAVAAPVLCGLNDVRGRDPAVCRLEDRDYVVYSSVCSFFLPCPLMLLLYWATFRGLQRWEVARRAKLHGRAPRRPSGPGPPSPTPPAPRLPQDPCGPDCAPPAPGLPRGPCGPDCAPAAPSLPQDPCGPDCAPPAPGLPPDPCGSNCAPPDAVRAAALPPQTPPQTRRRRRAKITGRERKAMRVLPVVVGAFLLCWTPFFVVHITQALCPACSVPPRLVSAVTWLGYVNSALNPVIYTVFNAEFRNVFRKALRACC
Chain of D(1A) dopamine receptor (Homo sapiens) (P21728 whole entry, looked up): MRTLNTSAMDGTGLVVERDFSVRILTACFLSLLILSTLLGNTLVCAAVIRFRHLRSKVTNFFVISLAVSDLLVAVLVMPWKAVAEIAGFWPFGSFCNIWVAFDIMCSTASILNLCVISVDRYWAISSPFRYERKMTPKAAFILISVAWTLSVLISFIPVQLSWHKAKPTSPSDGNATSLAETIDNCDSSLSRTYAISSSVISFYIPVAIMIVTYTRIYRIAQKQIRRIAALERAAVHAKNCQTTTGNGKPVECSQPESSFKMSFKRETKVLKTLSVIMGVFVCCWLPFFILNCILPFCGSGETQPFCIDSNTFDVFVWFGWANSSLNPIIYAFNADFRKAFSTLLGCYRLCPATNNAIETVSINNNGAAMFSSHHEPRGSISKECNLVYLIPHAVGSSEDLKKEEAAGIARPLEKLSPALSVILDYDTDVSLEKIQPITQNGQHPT
Chain of human Histamine 1 Receptor (H1), HRH1 (gene 3269) (P35367 whole entry, looked up): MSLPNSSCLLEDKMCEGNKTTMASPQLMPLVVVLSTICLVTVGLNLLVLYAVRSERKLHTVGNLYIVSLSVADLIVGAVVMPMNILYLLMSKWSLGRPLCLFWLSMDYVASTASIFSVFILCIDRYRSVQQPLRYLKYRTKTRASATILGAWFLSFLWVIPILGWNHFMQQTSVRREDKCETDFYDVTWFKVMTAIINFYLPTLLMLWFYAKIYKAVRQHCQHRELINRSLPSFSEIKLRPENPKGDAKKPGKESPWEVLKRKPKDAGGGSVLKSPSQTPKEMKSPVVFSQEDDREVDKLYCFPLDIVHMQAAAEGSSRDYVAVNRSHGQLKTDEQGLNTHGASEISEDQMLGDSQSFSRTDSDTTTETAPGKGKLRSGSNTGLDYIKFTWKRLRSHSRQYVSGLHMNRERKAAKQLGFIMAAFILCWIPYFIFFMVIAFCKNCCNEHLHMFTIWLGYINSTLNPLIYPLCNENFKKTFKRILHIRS
Chain of Muscarinic acetylcholine receptor M1 (Homo sapiens) (P11229 whole entry, looked up): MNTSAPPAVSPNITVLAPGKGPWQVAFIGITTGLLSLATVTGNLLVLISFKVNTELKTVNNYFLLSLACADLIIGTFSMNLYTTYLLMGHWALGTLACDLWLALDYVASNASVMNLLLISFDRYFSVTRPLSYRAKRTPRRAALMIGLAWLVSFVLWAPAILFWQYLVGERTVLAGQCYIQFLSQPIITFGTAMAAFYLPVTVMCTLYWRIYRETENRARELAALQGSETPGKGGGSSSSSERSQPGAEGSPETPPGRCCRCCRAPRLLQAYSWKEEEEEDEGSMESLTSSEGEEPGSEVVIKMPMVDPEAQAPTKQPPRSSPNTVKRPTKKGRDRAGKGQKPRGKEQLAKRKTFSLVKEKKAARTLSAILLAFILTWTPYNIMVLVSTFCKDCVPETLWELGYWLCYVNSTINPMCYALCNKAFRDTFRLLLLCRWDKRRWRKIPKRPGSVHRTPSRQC
Chain of human Dopamine Receptor D2 (DRD2), DRD2 (gene 1813) (P14416 whole entry, looked up): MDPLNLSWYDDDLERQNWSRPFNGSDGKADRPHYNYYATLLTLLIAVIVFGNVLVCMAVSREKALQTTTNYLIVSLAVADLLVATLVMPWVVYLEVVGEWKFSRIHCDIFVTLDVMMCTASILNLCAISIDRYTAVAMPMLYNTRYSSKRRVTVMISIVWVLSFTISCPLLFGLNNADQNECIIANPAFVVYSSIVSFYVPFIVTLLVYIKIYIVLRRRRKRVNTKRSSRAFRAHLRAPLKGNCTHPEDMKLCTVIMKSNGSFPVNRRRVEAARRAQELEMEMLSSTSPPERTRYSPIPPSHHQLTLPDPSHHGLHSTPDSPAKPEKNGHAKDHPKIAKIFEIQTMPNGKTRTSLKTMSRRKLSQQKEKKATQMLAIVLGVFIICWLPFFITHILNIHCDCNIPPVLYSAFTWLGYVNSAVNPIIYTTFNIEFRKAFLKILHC
Chain of human Adrenergic, Beta 3 Receptor (Adrb3), ADRB3 (gene 155) (P13945 whole entry, looked up): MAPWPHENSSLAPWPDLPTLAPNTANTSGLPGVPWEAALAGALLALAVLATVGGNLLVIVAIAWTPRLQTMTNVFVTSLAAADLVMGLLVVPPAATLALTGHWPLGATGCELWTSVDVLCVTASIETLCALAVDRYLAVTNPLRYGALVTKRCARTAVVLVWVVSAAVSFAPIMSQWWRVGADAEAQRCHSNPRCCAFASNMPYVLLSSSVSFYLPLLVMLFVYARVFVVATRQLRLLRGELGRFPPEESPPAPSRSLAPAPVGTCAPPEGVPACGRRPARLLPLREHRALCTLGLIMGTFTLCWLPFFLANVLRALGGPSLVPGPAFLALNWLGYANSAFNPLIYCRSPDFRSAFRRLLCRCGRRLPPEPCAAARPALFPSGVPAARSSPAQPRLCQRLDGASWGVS
Chain of human Endothelin Receptor Type B (ETB), EDNRB (gene 1910) (P24530 whole entry, looked up): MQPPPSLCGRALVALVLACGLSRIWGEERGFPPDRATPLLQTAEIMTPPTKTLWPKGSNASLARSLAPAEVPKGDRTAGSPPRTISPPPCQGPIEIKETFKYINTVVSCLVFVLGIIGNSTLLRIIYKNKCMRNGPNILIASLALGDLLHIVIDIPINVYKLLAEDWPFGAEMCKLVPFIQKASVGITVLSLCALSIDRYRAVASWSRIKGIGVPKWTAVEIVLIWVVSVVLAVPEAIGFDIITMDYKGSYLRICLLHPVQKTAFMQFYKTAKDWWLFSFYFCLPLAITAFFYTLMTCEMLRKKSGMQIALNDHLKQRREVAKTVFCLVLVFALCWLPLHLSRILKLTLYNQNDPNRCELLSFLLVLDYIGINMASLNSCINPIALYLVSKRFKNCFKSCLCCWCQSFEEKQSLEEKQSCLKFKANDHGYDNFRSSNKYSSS
Chain of Type-1 angiotensin II receptor (Homo sapiens) (P30556 whole entry, looked up): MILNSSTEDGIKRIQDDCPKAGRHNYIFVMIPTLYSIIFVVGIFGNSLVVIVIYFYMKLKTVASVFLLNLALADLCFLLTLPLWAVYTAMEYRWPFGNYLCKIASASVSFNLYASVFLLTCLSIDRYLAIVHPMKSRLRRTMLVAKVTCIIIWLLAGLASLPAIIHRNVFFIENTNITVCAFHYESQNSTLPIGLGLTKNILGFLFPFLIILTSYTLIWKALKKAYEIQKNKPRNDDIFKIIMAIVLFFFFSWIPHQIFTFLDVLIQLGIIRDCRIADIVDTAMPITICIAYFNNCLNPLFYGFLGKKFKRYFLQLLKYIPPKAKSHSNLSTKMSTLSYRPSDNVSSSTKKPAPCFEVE
Chain of human Endothelin Receptor Type A (ETA), EDNRA (gene 1909) (P25101 whole entry, looked up): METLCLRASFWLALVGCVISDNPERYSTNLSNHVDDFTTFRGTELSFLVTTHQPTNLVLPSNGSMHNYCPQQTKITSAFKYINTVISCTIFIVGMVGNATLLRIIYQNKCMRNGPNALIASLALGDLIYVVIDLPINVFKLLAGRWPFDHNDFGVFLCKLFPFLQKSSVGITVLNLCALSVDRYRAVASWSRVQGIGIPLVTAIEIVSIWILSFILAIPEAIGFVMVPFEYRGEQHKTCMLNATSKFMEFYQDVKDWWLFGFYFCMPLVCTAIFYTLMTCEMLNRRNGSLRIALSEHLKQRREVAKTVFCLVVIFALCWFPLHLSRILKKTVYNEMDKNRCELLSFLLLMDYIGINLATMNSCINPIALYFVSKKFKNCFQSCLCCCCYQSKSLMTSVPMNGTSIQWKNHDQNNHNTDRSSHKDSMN

Turning to `CC[C@H](c1ccc(O)cc1)[C@@H](CC)c1ccc(O)cc1`, in test [1], the molecule was called inactive. For the same molecule, in test [2], the AC50 is 6.99 µM (active).

`CCCCCCCCCCCCc1ccccc1S(=O)(=O)O`: the AC50 in test [3] is 21.7 µM (active); in test [4] it was 8.83 µM (active); in test [5] it was 9.01 µM (active); in test [2] it was 18.5 µM (active); in [6], 25.2 µM (active); in test [7], 6.99 µM (active). The AC50 in test [8] is 18.4 µM (active).

In the case of `NC(=O)N1C(=O)C(C(=O)c2cc(Cl)cs2)c2cc(F)c(Cl)cc21` (centres undefined), in [7], the molecule was classed as inactive.

Turning to `NC(=O)N(O)[C@@H]1C=C[C@H](Oc2cccc(Oc3ccc(F)cc3)c2)C1`, the molecule was called inactive in [3], in [1] and in [2]. The AC50 in test [7] was 25 µM (active).

For the molecule `CCCOc1sc(C(=O)N2CCC(c3cc(CN)ccc3F)CC2)c(C)c1Br`, the AC50 is 7.53 µM (active) in [3]; 33.5 µM (active) in [1]; 16.9 µM (active) in [5]; 9.42 µM (active) in test [2]; 18.2 µM (active) in test [6]; 3.56 µM (active) in test [7]. Further, the AC50 in test [8] is 8.67 µM (active).

Consider `Cc1oc(-c2ccccc2)nc1CCOc1ccc(C[C@H](Nc2ccccc2C(=O)c2ccccc2)C(=O)O)cc1`, for which the outcome in test [5] and in test [8] was inactive. Also, the AC50 is 35.5 µM (active) in [6] and 12.1 µM (active) in test [7].

`CCN(CC)CCNc1ccc(CNC=O)c2sc3ccc(OC)cc3c(=O)c12`: the AC50 in test [3] is 28.3 µM (active); in test [2] it was 18.8 µM (active); in test [6], 7.5 µM (active); in test [7], 7.31 µM (active); in [8] it was 4.7 µM (active).

For `N#C[C@@H]1CC(F)(F)CN1C(=O)CNC1CC2CCC(C1)N2c1ncccn1` (some centres undefined), the AC50 in [9] is 9.53 µM (active).

In the case of `c1ccc2cc3c(ccc4ccccc43)cc2c1`, in test [5], the half-maximal activity concentration (AC50) is 35.5 µM (active).

As to `CN1CCN(c2ccccc2/C=C2\SCCN(c3ccc(Cl)c(Cl)c3)C2=O)CC1`, in [3], the half-maximal activity concentration (AC50) is 0.199 µM (active).

Turning to `CC1=C(/C=C/C(C)=C/C=C/C(C)=C/C(=O)O)C(C)(C)CCC1`, the AC50 in test [5] was 1.8 µM (active).

With `COc1ccc([N+](=O)[O-])cc1N`, the AC50 in test [2] was 7.93 µM (active).

For `CC(C)(C)c1ccc(O)c(C(C)(C)C)c1`, in [9], the outcome was inactive.

As for `CCC(=C(c1ccc(O)cc1)c1ccc(OCCN(C)C)cc1)c1ccccc1`, the molecule was called inactive in test [5]. Further, the AC50 in test [2] is 0.647 µM (active); in test [7], 1.71 µM (active).

As for `C#C[C@]1(O)CC[C@H]2[C@@H]3CCC4=CC(=O)CC[C@@H]4[C@H]3CC[C@@]21C`, the molecule was called inactive in test [10].

`CCCCCCCCCCCCCC[N+](C)(C)C`: the concentration at half-maximal activity (AC50) in [7] is 4.57 µM (active).

Regarding `CC(=O)CC(C)(C)O`, the call in test [1] and in [10] was inactive.

As to `CCCCCCCC(=O)O`, the call in test [8] was inactive.

Turning to `O=C(O)Cc1cc(I)c(Oc2cc(I)c(O)c(I)c2)c(I)c1`, the call in [4] was inactive.

On to `CC(=O)NC1(c2cccc(F)c2)CCN(CC[C@@]2(c3ccc(Cl)c(Cl)c3)CN(c3ccccc3)C(=O)CO2)CC1`, for which the AC50 was 34.2 µM (active) in test [1], 13.2 µM (active) in test [5], 11 µM (active) in [2] and 14.8 µM (active) in test [7].
